log2 fold change data for 36 targets are collected here from the supplement of paper PMC10849652.

About 7,900 targets were measured; listed, in parts, are those with a hit and a random draw of the rest. About 0.6% of all pairs of compound and target were hits. A number with no mark means an inactive call.

Sequence of UniProt Q9NX01 (Q9NX01 whole entry, looked up): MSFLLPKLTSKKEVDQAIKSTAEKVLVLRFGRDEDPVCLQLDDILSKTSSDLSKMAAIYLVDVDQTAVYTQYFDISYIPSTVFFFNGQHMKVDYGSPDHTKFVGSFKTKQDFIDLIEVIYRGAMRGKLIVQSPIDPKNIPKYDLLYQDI
Sequence of UniProt Q9BQB6 (Q9BQB6 whole entry, looked up): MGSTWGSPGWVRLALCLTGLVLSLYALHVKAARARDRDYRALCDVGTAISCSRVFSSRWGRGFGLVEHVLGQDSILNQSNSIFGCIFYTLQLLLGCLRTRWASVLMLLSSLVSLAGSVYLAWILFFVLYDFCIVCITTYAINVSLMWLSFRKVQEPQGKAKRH
Sequence of UniProt Q9NVA4 (Q9NVA4 whole entry, looked up): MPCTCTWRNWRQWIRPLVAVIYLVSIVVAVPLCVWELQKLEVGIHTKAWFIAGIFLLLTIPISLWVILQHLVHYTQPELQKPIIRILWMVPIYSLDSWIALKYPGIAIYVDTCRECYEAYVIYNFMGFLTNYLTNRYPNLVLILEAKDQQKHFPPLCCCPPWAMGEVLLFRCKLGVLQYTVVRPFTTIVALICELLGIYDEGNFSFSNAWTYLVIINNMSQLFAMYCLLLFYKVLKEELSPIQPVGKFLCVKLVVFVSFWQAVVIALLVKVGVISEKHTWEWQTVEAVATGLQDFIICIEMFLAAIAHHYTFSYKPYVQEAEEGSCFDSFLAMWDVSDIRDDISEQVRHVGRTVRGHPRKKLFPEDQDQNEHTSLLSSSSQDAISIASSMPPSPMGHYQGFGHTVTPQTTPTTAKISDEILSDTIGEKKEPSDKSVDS
Sequence of UniProt Q6VEQ5 (Q6VEQ5 whole entry, looked up): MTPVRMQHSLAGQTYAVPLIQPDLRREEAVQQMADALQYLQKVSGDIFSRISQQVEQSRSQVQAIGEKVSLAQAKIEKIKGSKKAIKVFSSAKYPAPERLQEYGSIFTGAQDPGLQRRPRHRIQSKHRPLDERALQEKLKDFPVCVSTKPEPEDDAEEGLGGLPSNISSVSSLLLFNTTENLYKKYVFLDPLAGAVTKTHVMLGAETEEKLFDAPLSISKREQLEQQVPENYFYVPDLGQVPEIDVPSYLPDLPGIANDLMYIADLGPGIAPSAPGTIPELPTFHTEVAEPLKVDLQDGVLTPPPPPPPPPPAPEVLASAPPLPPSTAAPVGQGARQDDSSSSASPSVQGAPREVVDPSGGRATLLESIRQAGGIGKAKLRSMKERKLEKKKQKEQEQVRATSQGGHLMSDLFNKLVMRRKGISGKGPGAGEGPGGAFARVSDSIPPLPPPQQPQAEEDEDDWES
Sequence of UniProt Q9NQ34 (Q9NQ34 whole entry, looked up): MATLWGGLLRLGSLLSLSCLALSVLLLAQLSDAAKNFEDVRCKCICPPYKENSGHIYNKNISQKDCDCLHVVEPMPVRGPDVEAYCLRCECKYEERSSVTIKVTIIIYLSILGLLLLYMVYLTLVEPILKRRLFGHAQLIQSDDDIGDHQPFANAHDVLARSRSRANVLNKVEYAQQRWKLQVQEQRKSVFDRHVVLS
Sequence of UniProt Q7Z3J2 (Q7Z3J2 whole entry, looked up): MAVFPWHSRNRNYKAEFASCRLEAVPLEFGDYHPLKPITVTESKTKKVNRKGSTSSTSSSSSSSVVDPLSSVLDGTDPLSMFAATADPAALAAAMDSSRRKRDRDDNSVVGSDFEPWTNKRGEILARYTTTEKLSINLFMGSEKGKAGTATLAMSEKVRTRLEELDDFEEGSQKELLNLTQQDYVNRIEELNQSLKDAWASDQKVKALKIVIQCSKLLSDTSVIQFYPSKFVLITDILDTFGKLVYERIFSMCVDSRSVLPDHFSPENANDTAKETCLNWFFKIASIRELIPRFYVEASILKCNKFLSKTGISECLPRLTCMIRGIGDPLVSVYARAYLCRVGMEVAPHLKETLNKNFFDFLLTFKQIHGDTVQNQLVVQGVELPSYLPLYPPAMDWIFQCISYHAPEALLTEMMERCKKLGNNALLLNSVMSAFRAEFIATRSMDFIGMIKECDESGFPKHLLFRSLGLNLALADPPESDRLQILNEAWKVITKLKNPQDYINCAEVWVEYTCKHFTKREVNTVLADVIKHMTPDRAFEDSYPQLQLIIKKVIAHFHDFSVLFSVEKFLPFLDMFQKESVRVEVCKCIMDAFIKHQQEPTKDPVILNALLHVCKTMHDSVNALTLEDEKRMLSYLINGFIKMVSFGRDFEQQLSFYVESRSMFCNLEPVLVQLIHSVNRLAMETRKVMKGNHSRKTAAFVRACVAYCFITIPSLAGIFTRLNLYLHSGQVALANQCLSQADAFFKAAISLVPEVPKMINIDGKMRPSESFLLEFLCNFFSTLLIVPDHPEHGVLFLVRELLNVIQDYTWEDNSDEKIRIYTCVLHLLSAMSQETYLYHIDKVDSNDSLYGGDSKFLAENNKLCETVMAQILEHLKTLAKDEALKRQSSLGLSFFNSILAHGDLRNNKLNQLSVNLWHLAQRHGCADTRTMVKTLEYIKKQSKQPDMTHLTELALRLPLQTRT
Sequence of UniProt O95857 (O95857 whole entry, looked up): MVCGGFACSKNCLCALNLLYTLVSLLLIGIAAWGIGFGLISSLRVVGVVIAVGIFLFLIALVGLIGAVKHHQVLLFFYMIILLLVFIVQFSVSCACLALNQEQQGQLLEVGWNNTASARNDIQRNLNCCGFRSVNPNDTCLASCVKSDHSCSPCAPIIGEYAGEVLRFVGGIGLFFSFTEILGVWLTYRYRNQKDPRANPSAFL
Sequence of UniProt P51668 (P51668 whole entry, looked up): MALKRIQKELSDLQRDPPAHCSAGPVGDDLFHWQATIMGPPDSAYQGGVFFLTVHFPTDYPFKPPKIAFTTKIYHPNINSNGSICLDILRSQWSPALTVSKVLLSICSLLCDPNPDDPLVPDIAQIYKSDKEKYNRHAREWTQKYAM
Sequence of UniProt Q96DX7 (Q96DX7 whole entry, looked up): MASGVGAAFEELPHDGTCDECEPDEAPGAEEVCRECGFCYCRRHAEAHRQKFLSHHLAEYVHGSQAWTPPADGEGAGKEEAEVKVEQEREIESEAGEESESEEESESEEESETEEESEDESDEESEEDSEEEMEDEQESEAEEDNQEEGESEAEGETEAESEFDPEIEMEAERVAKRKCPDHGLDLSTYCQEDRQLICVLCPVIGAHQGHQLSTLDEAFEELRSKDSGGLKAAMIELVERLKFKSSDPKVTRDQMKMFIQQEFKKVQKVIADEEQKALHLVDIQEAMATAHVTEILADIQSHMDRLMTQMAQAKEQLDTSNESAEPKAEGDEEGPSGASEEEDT
Sequence of UniProt Q5VZI3 (Q5VZI3 whole entry, looked up): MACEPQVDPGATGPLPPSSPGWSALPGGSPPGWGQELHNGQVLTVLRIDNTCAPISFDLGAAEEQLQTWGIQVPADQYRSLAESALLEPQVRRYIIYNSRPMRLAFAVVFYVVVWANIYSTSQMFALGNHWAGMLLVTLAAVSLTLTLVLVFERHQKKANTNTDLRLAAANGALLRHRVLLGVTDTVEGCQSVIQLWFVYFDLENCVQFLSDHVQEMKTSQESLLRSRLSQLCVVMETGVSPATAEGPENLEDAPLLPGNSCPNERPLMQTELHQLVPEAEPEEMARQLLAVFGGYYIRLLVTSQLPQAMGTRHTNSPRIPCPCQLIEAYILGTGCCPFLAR
Sequence of UniProt P98170 (P98170 whole entry, looked up): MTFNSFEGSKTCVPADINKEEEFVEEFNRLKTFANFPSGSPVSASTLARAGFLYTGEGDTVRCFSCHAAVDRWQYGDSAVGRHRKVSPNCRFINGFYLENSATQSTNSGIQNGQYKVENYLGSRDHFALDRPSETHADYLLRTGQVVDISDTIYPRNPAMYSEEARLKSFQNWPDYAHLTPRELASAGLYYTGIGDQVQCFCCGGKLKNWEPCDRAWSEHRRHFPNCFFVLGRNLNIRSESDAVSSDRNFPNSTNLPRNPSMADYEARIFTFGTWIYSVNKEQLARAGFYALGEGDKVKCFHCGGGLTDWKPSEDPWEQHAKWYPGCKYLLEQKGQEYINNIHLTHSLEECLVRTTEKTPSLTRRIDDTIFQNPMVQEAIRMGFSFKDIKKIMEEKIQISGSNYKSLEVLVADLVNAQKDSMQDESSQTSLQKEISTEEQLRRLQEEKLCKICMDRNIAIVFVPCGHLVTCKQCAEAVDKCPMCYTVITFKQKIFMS
Sequence of UniProt Q7Z7N9 (Q7Z7N9 whole entry, looked up): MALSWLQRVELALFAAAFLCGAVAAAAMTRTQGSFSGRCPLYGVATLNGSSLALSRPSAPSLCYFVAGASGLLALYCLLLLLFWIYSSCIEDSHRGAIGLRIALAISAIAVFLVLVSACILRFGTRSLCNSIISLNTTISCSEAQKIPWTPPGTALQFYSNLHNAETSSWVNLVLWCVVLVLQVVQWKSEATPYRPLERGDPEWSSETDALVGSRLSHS
Sequence of UniProt A6NHL2 (A6NHL2 whole entry, looked up): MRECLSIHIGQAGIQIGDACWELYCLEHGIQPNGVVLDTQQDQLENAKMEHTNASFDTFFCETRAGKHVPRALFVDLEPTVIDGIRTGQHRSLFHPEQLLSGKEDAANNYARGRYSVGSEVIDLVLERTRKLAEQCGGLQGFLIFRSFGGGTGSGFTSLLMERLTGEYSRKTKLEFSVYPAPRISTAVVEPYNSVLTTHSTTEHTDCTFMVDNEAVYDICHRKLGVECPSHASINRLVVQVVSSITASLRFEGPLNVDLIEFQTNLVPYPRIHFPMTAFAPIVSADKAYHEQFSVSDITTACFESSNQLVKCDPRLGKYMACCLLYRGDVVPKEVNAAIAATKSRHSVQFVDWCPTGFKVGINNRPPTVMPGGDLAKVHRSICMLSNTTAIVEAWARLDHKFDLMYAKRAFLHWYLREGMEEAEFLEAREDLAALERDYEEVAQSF
Sequence of UniProt Q96HV5 (Q96HV5 whole entry, looked up): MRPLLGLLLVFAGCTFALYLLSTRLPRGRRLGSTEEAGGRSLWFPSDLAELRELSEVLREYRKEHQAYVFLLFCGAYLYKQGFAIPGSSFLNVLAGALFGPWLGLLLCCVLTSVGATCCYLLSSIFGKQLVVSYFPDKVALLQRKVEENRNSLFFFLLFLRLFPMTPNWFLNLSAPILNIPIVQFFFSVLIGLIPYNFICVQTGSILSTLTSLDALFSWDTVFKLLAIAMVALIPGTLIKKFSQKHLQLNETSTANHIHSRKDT

Compound in the first test: Cc1ccc(NC(=O)c2ccc(CN3CC[C@H](N(C)C)C3)c(C(F)(F)F)c2)cc1Nc1nccc(-c2cncnc2)n1 [bafetinib]
Description: log2 fold change, soluble protein after heating vs DMSO (PISA); higher = thermal stabilisation; K562 cells, 10 uM, 30 min; active = over 0.2 and 3.5 SD of the protein, either way, in both replicates (recomputed). An outline of the steps:
(§1)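 K562 cells at 2×10^6 cells/mL were treated for 30 min with 10 μM compound, and aliquots were heated for 3 min over 48°C-58°C before pooling. Extraction used PBS with 0.5% NP-40 at 4°C, and soluble protein was the supernatant after 21,000xg for 90 min, measured by TMTpro 16plex LC-MS/MS with channel sums equalised. Thermal stability values, relative to control samples and from duplicates, are log2 fold changes.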
As for UBIAD1 (UniProt Q9Y5Z9), the log2 fold change was -0.004.
In the case of TMEM41A (UniProt Q96HV5), the log2 fold change is -0.037.
On the same count and under the same terms, for TRIM23 (UniProt P36406) the value was -0.006; for TXNL4B (UniProt Q9NX01), -0.1.
On the same count and under the same terms, for TSPAN13 (UniProt O95857) the value was -0.101; for UNC119B (UniProt A6NIH7), 0.424.
On the same count and under the same terms, for TUT4 (UniProt Q5TAX3) the value was -0.281; for VKORC1 (UniProt Q9BQB6), -0.062.
Regarding UBAP2L (UniProt F8W726), the log2 fold change was 0.02.
On the same count and under the same terms, to WASH2P (UniProt Q6VEQ5) belongs -0.06; to TMEM184C (UniProt Q9NVA4), -0.132; to VWA3B isoform 6 (UniProt Q502W6), 0.074.
Take UBE2J1 (UniProt Q9Y385): the log2 fold change is 0.108.
For the target TMEM268 isoform 3 (UniProt Q5VZI3), the log2 fold change was 0.318.
For UFM1 isoform 2 (UniProt P61960), the log2 fold change is -0.061.
For TMEM106B (UniProt Q9NUM4), the log2 fold change was -0.094.
UBE2D1 (UniProt P51668): the log2 fold change was -0.065.
As for VPS37A (UniProt Q8NEZ2), the log2 fold change was -0.065.
For XRCC6 (UniProt P12956), the log2 fold change is -0.003.
With UBXN10 (UniProt Q96LJ8), the log2 fold change is 0.002.
The same measure, in the same setting: to TXNIP (UniProt Q9H3M7) belongs 0.03.
As to WEE1 (UniProt P30291), the log2 fold change is -0.152.
With TRABD (UniProt Q9H4I3), the log2 fold change is 0.202.
TMEM164 (UniProt Q5U3C3): the log2 fold change is -0.097.
On to TRIM44 (UniProt Q96DX7), for which the log2 fold change is -0.033.
For TUBAL3 (UniProt A6NHL2), the log2 fold change was 0.167.
TMEM8A (UniProt Q9HCN3): the log2 fold change was -0.054.
For TRIM4 (UniProt Q9C037), the log2 fold change was 0.039.
As to UXT isoform 2 (UniProt Q9UBK9), the log2 fold change was 0.016.
Take TMEM9B (UniProt Q9NQ34): the log2 fold change was -0.039.
Regarding TMEM219 (UniProt Q86XT9), the log2 fold change is -0.211.
Turning to VPS35L (UniProt Q7Z3J2), the log2 fold change was 0.006.
For VPS13B (UniProt Q7Z7G8), the log2 fold change is -0.075.
Regarding TMEM179B (UniProt Q7Z7N9), the log2 fold change was -0.074.
On to XIAP (UniProt P98170), for which the log2 fold change was -0.111.
For VPS51 (UniProt Q9UID3), the log2 fold change was 0.009.

Compound in the next test: Cc1cccc(CC(=O)N2CCc3c2ccc(-c2cn(C)c4ncnc(N)c24)c3F)n1
The description is as above. An outline of the steps:
as §1
Regarding UBIAD1 (UniProt Q9Y5Z9), the log2 fold change was -0.022.
The same measure, in the same setting: for TMEM41A (UniProt Q96HV5) the value was 0.276 (active); for TRIM23 (UniProt P36406), -0.121.
For TXNL4B (UniProt Q9NX01), the log2 fold change was 0.005.
The same measure, in the same setting: to TSPAN13 (UniProt O95857) belongs 0.014.
Same read-out and setting: for UNC119B (UniProt A6NIH7) the value was -0.006; for TUT4 (UniProt Q5TAX3), 0.074; for VKORC1 (UniProt Q9BQB6), 0.045.
For UBAP2L (UniProt F8W726), the log2 fold change was -0.049.
Consider WASH2P (UniProt Q6VEQ5), for which the log2 fold change is 0.017.
Regarding TMEM184C (UniProt Q9NVA4), the log2 fold change was -0.111.
Regarding VWA3B isoform 6 (UniProt Q502W6), the log2 fold change was 0.024.
On to UBE2J1 (UniProt Q9Y385), for which the log2 fold change was 0.023.
Regarding TMEM268 isoform 3 (UniProt Q5VZI3), the log2 fold change is -0.096.
For UFM1 isoform 2 (UniProt P61960), the log2 fold change is 0.089.
For TMEM106B (UniProt Q9NUM4), the log2 fold change was 0.035.
Consider UBE2D1 (UniProt P51668), for which the log2 fold change is -0.345 (active).
For VPS37A (UniProt Q8NEZ2), the log2 fold change is -0.06.
Turning to XRCC6 (UniProt P12956), the log2 fold change was 0.032.
For UBXN10 (UniProt Q96LJ8), the log2 fold change was -0.266.
Consider TXNIP (UniProt Q9H3M7), for which the log2 fold change was -0.072.
Same read-out and setting: for WEE1 (UniProt P30291) the value was -0.062; for TRABD (UniProt Q9H4I3), -0.038.
With TMEM164 (UniProt Q5U3C3), the log2 fold change was -0.155.
On the same count and under the same terms, to TRIM44 (UniProt Q96DX7) belongs -0.01.
Take TUBAL3 (UniProt A6NHL2): the log2 fold change is 0.049.
As for TMEM8A (UniProt Q9HCN3), the log2 fold change was 0.096.
Same read-out and setting: to TRIM4 (UniProt Q9C037) belongs -0.015; to UXT isoform 2 (UniProt Q9UBK9), 0.036; to TMEM9B (UniProt Q9NQ34), 0.036.
As for TMEM219 (UniProt Q86XT9), the log2 fold change was 0.027.
Still for that read-out and setting: to VPS35L (UniProt Q7Z3J2) belongs -0.008.
On to VPS13B (UniProt Q7Z7G8), for which the log2 fold change was -0.012.
Regarding TMEM179B (UniProt Q7Z7N9), the log2 fold change is -0.065.
On to XIAP (UniProt P98170), for which the log2 fold change was -0.046.
The same measure, in the same setting: to VPS51 (UniProt Q9UID3) belongs 0.039.
